The nature of assay [1]: qHTS assay to identify small molecule antagonists of the sonic hedgehog signaling (Shh) pathway (AID 1259369). Also: nearly all actives have a fitted effect of over 45% in size. Also: potency is read from the fitted curve at half-maximal effect. In outline:
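Gli1 transcriptional reporter (firefly Luc) in NIH/3T3 background, conditioned-medium activated. 24hr exposure, luminescence endpoint.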
On the technique in general: Quantitative high-throughput screening tests each substance at several concentrations.

Assay [2] can be described thus: qHTS assay to identify small molecule agonists of the estrogen receptor beta (ER-beta) signaling pathway - cell viability counter screen (AID 1259380; active = well fitted curve in the direction sought with a large enough effect in the repeat runs; an effect the other way counts as inactive or inconclusive; also: nearly all actives have a fitted effect of over 30% in size; also: potency is read from the fitted curve at half-maximal effect). The method in brief:
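In this qHTS counter screen, HEK293T cells carrying an ER-beta/UAS beta-lactamase reporter, grown in 2% charcoal-stripped FBS, received compound for 16 hr; ATP-based CellTiter-Glo luminescence was then read after 30 min at room temperature.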

Assay [3] can be described thus: qHTS assay to identify small molecule antagonists of the estrogen receptor beta (ER-beta) signaling pathway - cell viability counter screen (AID 1259382; active = well fitted curve in the direction sought with a large enough effect in the repeat runs; an effect the other way counts as inactive or inconclusive; also: nearly all actives have a fitted effect of over 55% in size; also: potency is read from the fitted curve at half-maximal effect). The method in brief:
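HEK293T ER-beta-UAS-bla, 2% charcoal-stripped FBS; compounds + 1nM E2 16 hr 37C; CellTiter-Glo luminescence, 30 min RT.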

The target of assay [4] is Estrogen receptor (Homo sapiens) (UniProt P03372). The assay is described as follows: qHTS assay to identify small molecule agonists of the estrogen receptor alpha (ER-alpha) signaling pathway in the presence of an antagonist (AID 1259383). Also: nearly all actives have a fitted effect of over 15% in size. Also: potency is read from the fitted curve at half-maximal effect. As to activation: top concentration of the series differs between compounds. The method in brief: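 ER-alpha agonism measured under antagonist challenge: 10.0nM ICI-182,780 (final) plus compound, 15 concentrations, 22hr, VM7Luc4E2 ERE-luciferase cells. Read by luminescence.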
Sequence of Estrogen receptor (Homo sapiens) (P03372 whole entry, looked up): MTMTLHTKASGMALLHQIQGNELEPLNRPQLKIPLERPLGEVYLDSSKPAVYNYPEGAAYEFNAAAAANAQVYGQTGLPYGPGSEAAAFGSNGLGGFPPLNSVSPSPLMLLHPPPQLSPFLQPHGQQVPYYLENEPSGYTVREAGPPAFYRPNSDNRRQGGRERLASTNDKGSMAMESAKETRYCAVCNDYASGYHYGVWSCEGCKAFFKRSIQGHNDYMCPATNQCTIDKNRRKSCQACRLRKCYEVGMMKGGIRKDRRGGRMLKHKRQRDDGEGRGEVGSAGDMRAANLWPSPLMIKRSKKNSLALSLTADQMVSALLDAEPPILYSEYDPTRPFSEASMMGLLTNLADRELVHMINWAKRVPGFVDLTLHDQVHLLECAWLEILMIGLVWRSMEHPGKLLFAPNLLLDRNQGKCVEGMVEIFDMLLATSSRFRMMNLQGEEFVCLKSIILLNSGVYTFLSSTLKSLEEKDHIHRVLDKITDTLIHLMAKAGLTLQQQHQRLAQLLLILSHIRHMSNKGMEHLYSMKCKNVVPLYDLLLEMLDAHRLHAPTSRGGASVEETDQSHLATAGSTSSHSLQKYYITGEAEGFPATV

Assay [5] addresses Thyrotropin receptor (Homo sapiens) (UniProt P16473). Nature of the assay: qHTS assay to identify small molecule antagonists of the thyroid stimulating hormone receptor (TSHR) signaling pathway (AID 1259385). Also: nearly all actives have a fitted effect of over 20% in size. Also: potency is read from the fitted curve at half-maximal effect. In outline:
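TSHR-HEK293 cells (800/well) plated 18 h, then compounds with Ro20-1724 and TSH at 1.5 ng/mL final, 30 min at room temperature. cAMP quantified by HTRF (cAMP-d2/anti-cAMP-cryptate, 1 h); 15 concentrations in triplicate.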

Assay [6] deals with Androgen receptor (Homo sapiens) (UniProt P10275). Nature of the assay: qHTS assay to identify small molecule agonists of the androgen receptor (AR) signaling pathway in the presence of an antagonist (AID 1259381). Also: nearly all actives have a fitted effect of over 15% in size. Also: potency is read from the fitted curve at half-maximal effect. In outline: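 AR antagonist background: nilutamide 3.0uM final. Cell line: MDA-kb2, MMTV-driven luciferase, responsive to both AR and GR. Exposure 16hr, 37C, no CO2; ONE-Glo luminescence.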
Sequence of Androgen receptor (Homo sapiens) (P10275 whole entry, looked up): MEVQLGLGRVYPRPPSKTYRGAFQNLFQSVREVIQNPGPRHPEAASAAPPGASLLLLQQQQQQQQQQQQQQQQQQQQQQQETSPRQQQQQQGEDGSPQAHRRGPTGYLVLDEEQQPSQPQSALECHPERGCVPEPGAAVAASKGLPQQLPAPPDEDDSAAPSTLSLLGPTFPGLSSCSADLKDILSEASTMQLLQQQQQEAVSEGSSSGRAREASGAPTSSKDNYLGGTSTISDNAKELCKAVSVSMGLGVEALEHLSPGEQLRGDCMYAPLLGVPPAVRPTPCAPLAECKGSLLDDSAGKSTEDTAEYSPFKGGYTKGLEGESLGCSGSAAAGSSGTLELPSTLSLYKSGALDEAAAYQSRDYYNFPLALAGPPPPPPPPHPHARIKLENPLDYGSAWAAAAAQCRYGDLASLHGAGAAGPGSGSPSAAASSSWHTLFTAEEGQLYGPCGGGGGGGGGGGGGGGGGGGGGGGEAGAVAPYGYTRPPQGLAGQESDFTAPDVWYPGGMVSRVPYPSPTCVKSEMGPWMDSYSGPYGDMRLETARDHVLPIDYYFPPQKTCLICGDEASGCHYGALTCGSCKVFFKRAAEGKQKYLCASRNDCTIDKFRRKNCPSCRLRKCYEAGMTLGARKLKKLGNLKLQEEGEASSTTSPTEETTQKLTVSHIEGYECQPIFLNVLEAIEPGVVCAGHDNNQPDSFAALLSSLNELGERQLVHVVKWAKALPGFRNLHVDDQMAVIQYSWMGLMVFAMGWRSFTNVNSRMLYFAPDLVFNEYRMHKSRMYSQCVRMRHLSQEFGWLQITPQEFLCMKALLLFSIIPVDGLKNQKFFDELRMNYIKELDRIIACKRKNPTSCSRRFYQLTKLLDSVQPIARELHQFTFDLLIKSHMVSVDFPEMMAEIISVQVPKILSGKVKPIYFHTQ

Assay [7] in a line: qHTS assay to identify small molecule agonists or antagonists of the thyroid stimulating hormone receptor (TSHR) signaling pathway - wild type cell line counter screen (AID 1259384). The method in brief:
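Wild-type Hek293 cells, 800/well, 18 h at 37C, then compound with Ro20-1724 for 30 min RT. cAMP by HTRF (cAMP-d2/anti-cAMP cryptate), 1 h RT, fluorescence read. 15 concentrations, triplicates.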

Assay [8] is described as follows: qHTS assay to identify small molecule agonists of the androgen receptor (AR) signaling pathway in the presence of an antagonist - cell viability counter screen (AID 1259379; active = well fitted curve in the direction sought with a large enough effect in the repeat runs; an effect the other way counts as inactive or inconclusive; also: nearly all actives have a fitted effect of over 25% in size; also: potency is read from the fitted curve at half-maximal effect). In outline: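 Counter screen for cell viability run in parallel with the AR agonist-mode luciferase assay. MDA-kb2 cells were co-treated with nilutamide (3.0uM final) and compounds, then incubated 16 hr at 37C, and CellTiter-Fluor fluorescence was measured.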

The target in assay [9] is Estrogen receptor beta (Homo sapiens) (UniProt Q92731). Nature of the assay: qHTS assay to identify small molecule antagonists of the estrogen receptor beta (ER-beta) signaling pathway (AID 1259378; active = well fitted inhibition curve with a large enough effect in the signal ratio in the repeat runs, not every such curve was filed as active; the % refers to the signal ratio; also: potency is read from the fitted curve at half-maximal effect). In outline: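 ER-beta-UAS-bla HEK293T cells in 2% charcoal-stripped FBS medium treated with compound plus 1nM final 17-beta-estradiol for 16 hr at 37C. Beta-lactamase reporter read by FRET substrate fluorescence after 2 hours at room temperature.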
Sequence of Estrogen receptor beta (Homo sapiens) (Q92731 whole entry, looked up): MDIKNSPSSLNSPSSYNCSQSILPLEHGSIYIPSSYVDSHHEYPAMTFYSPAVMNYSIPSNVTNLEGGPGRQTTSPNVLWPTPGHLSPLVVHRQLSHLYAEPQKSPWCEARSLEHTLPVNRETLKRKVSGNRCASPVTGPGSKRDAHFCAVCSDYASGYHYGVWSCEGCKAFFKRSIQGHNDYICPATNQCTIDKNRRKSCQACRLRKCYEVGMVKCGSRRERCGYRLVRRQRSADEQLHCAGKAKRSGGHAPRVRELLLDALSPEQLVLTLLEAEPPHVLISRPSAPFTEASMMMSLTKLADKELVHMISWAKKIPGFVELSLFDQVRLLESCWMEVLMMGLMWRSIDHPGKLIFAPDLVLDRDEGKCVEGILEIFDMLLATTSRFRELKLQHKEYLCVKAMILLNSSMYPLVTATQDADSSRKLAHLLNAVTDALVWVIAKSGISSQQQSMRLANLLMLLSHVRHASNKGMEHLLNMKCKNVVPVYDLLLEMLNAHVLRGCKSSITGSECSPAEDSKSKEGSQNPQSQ

Assay [10] has the same target. Nature of the assay: qHTS assay to identify small molecule agonists of the estrogen receptor beta (ER-beta) signaling pathway (AID 1259377; active = well fitted activation curve with a large enough effect in the signal ratio in the repeat runs, not every such curve was filed as active; the % refers to the signal ratio). The method in brief: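 Agonist mode cell assay in GripTite HEK293T cells expressing an ER-beta fusion that drives beta-lactamase from an Upstream Activator Sequence; 16 hr compound exposure at 37C, then 2 h LiveBLAzer B/G FRET substrate at room temperature, fluorescence read-out.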

Values joined by “and” are separate entries in the source; they are usually repeats but may differ in a detail not shown here. Equal entries are not always repeated. Results filed as inconclusive are left out. Some structures have more than one record in an assay (separate samples or runs), and their calls can disagree. Active and inactive are the calls of the source. Unless noted, calls follow the shape of the full dose curve.

Data on 31 compounds can be found in PubChem BioAssay (Tox21).

Sequence of Thyrotropin receptor (Homo sapiens) (P16473 whole entry, looked up): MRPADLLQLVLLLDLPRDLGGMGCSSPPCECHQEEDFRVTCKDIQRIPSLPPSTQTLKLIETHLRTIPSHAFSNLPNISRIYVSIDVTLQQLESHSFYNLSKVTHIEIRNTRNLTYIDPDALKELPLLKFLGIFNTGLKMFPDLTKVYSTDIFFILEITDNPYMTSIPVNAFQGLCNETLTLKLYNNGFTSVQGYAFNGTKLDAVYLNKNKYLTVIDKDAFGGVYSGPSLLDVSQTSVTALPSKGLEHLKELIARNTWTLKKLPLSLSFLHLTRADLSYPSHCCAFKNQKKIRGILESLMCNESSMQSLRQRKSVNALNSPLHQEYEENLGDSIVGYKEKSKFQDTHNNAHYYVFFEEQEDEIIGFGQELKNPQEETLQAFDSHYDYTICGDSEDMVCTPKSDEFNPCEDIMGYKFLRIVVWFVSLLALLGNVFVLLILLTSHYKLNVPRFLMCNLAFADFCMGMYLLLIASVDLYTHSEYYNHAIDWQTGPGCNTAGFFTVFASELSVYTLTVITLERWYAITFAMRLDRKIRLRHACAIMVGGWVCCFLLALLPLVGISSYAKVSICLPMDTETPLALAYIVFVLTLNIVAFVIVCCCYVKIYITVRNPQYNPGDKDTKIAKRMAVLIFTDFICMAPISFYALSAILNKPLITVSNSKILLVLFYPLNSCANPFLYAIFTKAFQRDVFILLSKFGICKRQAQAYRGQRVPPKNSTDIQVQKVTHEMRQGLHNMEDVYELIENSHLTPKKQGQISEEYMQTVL

In the case of `ClC1=C(Cl)[C@]2(Cl)[C@@H]3[C@H]4C[C@H]([C@@H]5O[C@H]45)[C@@H]3[C@@]1(Cl)C2(Cl)Cl`, the Potency in [1] was 24.3 µM (active). The Potency entry in assay [2], in assay [3], in assay [4] and in assay [5] was “inactive” in each case.
As to `COP(=O)(OC)O/C(=C\Cl)c1cc(Cl)c(Cl)cc1Cl`, the Potency entry in assay [1], in assay [6], in assay [3], in assay [4] and in assay [7] was “inactive” throughout.
`N#CCCl`: the Potency result in assay [1], in assay [4], in assay [7] and in assay [5] was “inactive” each time. In addition, the Potency in assay [2] was 25.4 µM (active).
Consider `O=C1C2(Cl)C3(Cl)C4(Cl)C(Cl)(Cl)C5(Cl)C3(Cl)C1(Cl)C5(Cl)C24Cl` (stereo not given), for which the Potency is 12 µM (active) and 29.3 µM (active) in assay [1]; 13.5 µM (active) and inactive in assay [6]; 26.9 µM (active) and 58.5 µM (active) in assay [3]. Moreover, the Potency result in [7] is “inactive”.
For the compound `C=CC(=O)[O][Sn]([CH2]CCC)([CH2]CCC)[CH2]CCC`, the Potency was 0.486 µM (active) in assay [1], 2.43 µM (active) in assay [2], 3.06 µM (active) in assay [3] and 13.7 µM (active) in [5]. Besides, the Potency result in assay [6] and in assay [4] was “inactive” each time.
On to `CN1C(=O)[C@@H](NC(=O)c2cc3ccccc3[nH]2)N=C(c2ccccc2)c2ccccc21`, for which the Potency result in assay [1], in [8], in [3], in assay [7] and in [5] was “inactive” throughout.
Consider `CCC(C)Br` (stereo not given), for which the Potency entry in assay [9], in assay [3], in [7] and in assay [5] was “inactive” throughout.
`O=C(Cl)c1ccccc1F`: the Potency result in [10], in assay [9], in assay [3], in assay [4], in assay [7] and in assay [5] was “inactive” each time.
As for `O=C(Nc1ccc(F)cc1F)c1cccnc1Oc1cccc(C(F)(F)F)c1`, the Potency result in assay [10], in [9], in assay [8], in [3], in assay [7] and in assay [5] was “inactive” each time.
`CC(Cc1ccccc1)N(C)Cc1ccco1` (stereo not given): the Potency result in [8], in assay [2], in assay [6], in assay [3], in assay [4] and in assay [5] was “inactive” in each case.
Consider `Cc1ccc(C)c2ccccc12`, for which the Potency result in assay [9], in assay [8], in assay [6] and in [3] was “inactive” in each case.
Consider `O=[N+]([O-])c1cccc2cccc([N+](=O)[O-])c12`, for which the Potency result in assay [10], in assay [8], in [2] and in [3] was “inactive” in each case.
Regarding `CC(C)NCC(O)c1ccccc1Cl` (stereo not given), the Potency result in assay [8], in assay [2], in assay [6], in assay [3] and in [4] was “inactive” each time.
For `c1ccc(Nc2ccc(Nc3ccccc3)cc2)cc1`, the Potency was 0.136 µM (active) in assay [9] and 54.3 µM (active) in [4]. Further, the Potency entry in assay [3], in assay [7] and in assay [5] was “inactive” each time.
Consider `COC(=O)C(C)N(C(=O)c1ccco1)c1c(C)cccc1C` (stereo not given), for which the Potency entry in assay [10], in assay [9], in assay [8], in assay [2], in [3] and in assay [4] was “inactive” each time. Also, the Potency entry in [5] is “inactive”.
`COCCC#N`: the Potency entry in [10], in assay [9], in assay [8], in [3], in assay [7] and in assay [5] was “inactive” throughout.
As for `N#CSCc1ccccc1`, the Potency result in [9], in [8], in assay [2], in assay [3], in [4] and in [5] was “inactive” throughout.
`Brc1ccc(Oc2ccc(Br)cc2Br)c(Br)c1`: the Potency result in [10], in [8], in assay [3], in assay [4] and in assay [7] was “inactive” throughout. Also, in [5], the Potency is 61.2 µM (active).
For the compound `O=c1[nH]c2cc(Cl)ccc2n1C1CCNCC1`, the Potency result in [8], in assay [2], in assay [6], in assay [3], in assay [4] and in assay [7] was “inactive” in each case. The Potency entry in [5] is “inactive”.
Take `COc1ccc2[nH]cc(CCN(C(C)C)C(C)C)c2c1`: the Potency entry in [9], in [8] and in assay [5] was “inactive” throughout.
On to `CCCCC/C=C\C/C=C\C/C=C\C/C=C\CCCC(=O)NCC(=O)O`, for which the Potency entry in assay [10], in assay [8] and in assay [4] was “inactive” each time. Further, the Potency in assay [2] is 11.9 µM (active).
On to `FC(F)C(F)(F)OCC(Cn1cncn1)c1ccc(Cl)cc1Cl` (stereo not given), for which the Potency entry in assay [10] and in assay [7] was “inactive” throughout. For the same compound, the Potency in assay [2] is 60.8 µM (active).
Take `BrCCCBr`: the Potency result in assay [8], in assay [2], in assay [6], in assay [3] and in [5] was “inactive” each time.
As for `CC(C)C(Nc1ccc(C(F)(F)F)cc1Cl)C(=O)OC(C#N)c1cccc(Oc2ccccc2)c1` (stereo not given), the Potency entry in assay [9], in assay [8], in [2], in assay [3] and in [4] was “inactive” throughout.
On to `C#CCO`, for which the Potency result in assay [9], in [8], in [2], in assay [3] and in [4] was “inactive” throughout.
Take `O=S1OCC2C(CO1)C1(Cl)C(Cl)=C(Cl)C2(Cl)C1(Cl)Cl` (stereo not given): the Potency result in [8], in [6], in assay [4], in [7] and in [5] was “inactive” in each case. Also, the Potency in [2] is 48.5 µM (active).
On to `CC(C)(C)c1ccc(OP(=O)(Oc2ccccc2)Oc2ccccc2)cc1`, for which the Potency result in assay [10], in [8] and in assay [4] was “inactive” each time.
Turning to `Nc1ccccc1-c1ccccc1`, the Potency result in assay [9], in assay [3], in assay [4] and in assay [5] was “inactive” in each case.
On to `CC(=O)[O][Pb]([c]1ccccc1)([c]1ccccc1)[c]1ccccc1`, for which the Potency in assay [9] was 0.969 µM (active); in assay [8], 7.7 µM (active); in [2] it was 4.86 µM (active); in [3], 5.45 µM (active); in [5], 24.3 µM (active). Besides, the Potency result in assay [6], in [4] and in [7] was “inactive” throughout.
With `CCOP(=S)(OCC)SC(CCl)N1C(=O)c2ccccc2C1=O` (stereo not given), the Potency result in assay [10], in assay [8], in [6], in assay [3] and in [7] was “inactive” throughout. Further, the Potency in assay [9] is 30.6 µM (active).
Consider `C[N+]1(C)[C@@H]2CC[C@H]1CC(OC(=O)C(CO)c1ccccc1)C2` (stereo not given in full), for which the Potency result in assay [9], in [8], in [2], in assay [3], in assay [7] and in assay [5] was “inactive” throughout.
